HCMV inh = human cytomegalovirus inhibition | HFF cells, HCMV-luciferase reporter, 72 h; active compounds read low | activity change, negative = inhibition, % at 57.5 µM | 410,000 tested, 4.5% active | AID 1259415; in the data active = activity change below about -60%; inconclusive = no clear call, values can overlap the other calls; inactive = above about -39%
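HFF cells seeded 16 h at 37C, treated with compounds, infected with luciferase-reporter HCMV at MOI 1 PFU/cell; luciferase read at 72 h post infection, normalized to buffer-only and Salinomycin controls.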
HCV inhibitor = inhibitors of hepatitis C virus infection; Huh7.5.1 HCVcc-Cre infection, luciferase reporter, 44 h; 340,000 tested, 3.4% active; AID 651820; Potency, µM (top dose mostly 41.8 µM), inactives show at the top dose activity change, negative = inhibition, hits mostly inhibitors; also: potency is read from the fitted curve at half-maximal effect
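A cell-based infection assay in which seeded cells (1,000 per well) receive test compound after 4 h, are inoculated with HCVcc-Cre at approximately 0.5 moi, and are incubated 44 h before luminescence detection.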
MARV entry inh = Marburg virus entry inhibition | Marburg virus pseudotyped entry inhibition, cell reporter | AID 540276 | Potency, µM (doses to about 37.8 µM), for inactives: top-dose activity change, negative = inhibition, most hits filed as inhibitors | 300,000 tested, 1.8% active; calls by dose curve; tested in HEK293 cells; also: potency is read from the fitted curve at half-maximal effect
Lassa entry inh = Lassa virus entry inhibition; Potency, µM (titrated, usually from 37.9 µM), inactives show at the highest dose activity change, negative = inhibition, hits mostly inhibitors; Lassa virus pseudotype entry inhibition, cell reporter; AID 540256; 300,000 tested, 1.2% active; calls by dose curve; tested in HEK293 cells; also: potency is read from the fitted curve at half-maximal effect; nearly all actives have a fitted effect of over 50% in size
Pf growth 48h = P. falciparum growth inhibition at 48 hours (one generation). P. falciparum luciferase growth in erythrocytes, 48 h. 310,000 tested, 5.9% active. AID 504832. Potency, µM (highest dose often 28.7 µM), inactives show top-dose activity change, negative = inhibition, hits mostly inhibitors; also: potency is read from the fitted curve at half-maximal effect
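Luciferase-expressing P. falciparum in infected erythrocytes (2% hematocrit, 0.1% parasitemia final) in RPMI 1640/0.5% Albumax were exposed to compound for 48 hours at 37 C, 5% CO2; growth read as luminescence.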
Pf growth 96h = P. falciparum growth inhibition at 96 hours | P. falciparum luciferase reporter growth, 96 h | AID 504834 | 320,000 tested, 6.9% active | Potency, µM (titrated, usually from 28.7 µM), inactives show top-dose activity change, negative = inhibition, actives largely listed as inhibitors; also: potency is read from the fitted curve at half-maximal effect
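96 h incubation, 37 C, 5% CO2, of luciferase-reporter P. falciparum-infected RBCs (2% hematocrit, 0.05% parasitemia final) with test compounds; endpoint luminescence.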
Numbers without * were called inactive; i = inactive; ? = inconclusive; . = no result given; ! = a repeat was not active; [ ] = remark or other dose. A selection: hits, their analogues and other compounds. The true share with any hit is near 14%. Unless noted, calls follow the shape of the dose curve; as a rule, active = well fitted inhibition curve with a large enough effect; inconclusive = small, poorly fitted or top-dose-only effect, or another doubt; inactive = no such curve, though single readings can be large or run the other way. % is scaled to controls: 0 for no effect and ±100 for the full control effect.

SMILES	HCMV inh	HCV inhibitor	MARV entry inh	Lassa entry inh	Pf growth 48h	Pf growth 96h
Brc1ccc(C2C3=C(Nc4ncnn42)c2ccccc2OC3c2ccncc2)cc1 (stereo not drawn)	?	-28.7%	?	?	13.1µM*	.
COc1ccc(-c2nonc2NC(=O)c2oc3ccccc3c2C)cc1OC	-25.7	-17.7%	.	.	?	10.4µM*
CCOc1cc(OCC)cc(C(=O)NC(=S)Nc2cccc(C(F)(F)F)c2)c1	-3.2	0.7%	9.9%	21.8%	2.4%	0.0%
Cc1cc(C)n(C[C@@H]2CC(=O)N(c3cc(Cl)cc(Cl)c3)C2=O)n1	.	.	4.2%	.	.	.
O=C(Nc1c2c(nn1-c1ccc(F)cc1)CS(=O)(=O)C2)C1CCCC1	-27.0	0.9%	.	.	3.6%	10.4µM*
CCN1CCN(CCNC(=O)c2ccc(/C=C3\Sc4ccccc4N(Cc4ccccc4F)C3=O)cc2)CC1	?	11.2µM*	.	.	?	?
CCNC(=S)NC1CC2CCCC(C1)N2Cc1ccc(C)cc1 (stereo not drawn)	5.2	12.3%	.	.	0.0%	-101.0%
CCN(C(=O)CN1C(=O)S/C(=C\c2ccc(Cl)cc2)C1=O)C1CCS(=O)(=O)C1 (stereo not drawn)	?	-15.5%	.	.	0.2%	26.9%
Cc1ccc(C(C)C)c(OCCNCc2ccccc2)c1	-8.6	-4.3%	.	.	8.3%	336.2%
CCCCn1c(N)c(-c2nc3ccccc3s2)c2c([N+](=O)[O-])nn(CC)c(=O)c21	-29.3	?	?	?	-6.3%	.
Cc1ccccc1CSc1cn(CC(=O)N2CCCCC2)c2ccccc12	44.0	.	.	?	.	.
Cc1nc2ncnn2c(N2CCN(c3cccc(C(F)(F)F)c3)CC2)c1C	-101.0*	0.891µM*	-14.8%	?	?	87.4%
C=CCN(c1ccccc1)S(=O)(=O)c1cccc(C(=O)NCC(c2ccc(F)cc2)N2CCOCC2)c1 (stereo not drawn)	-29.7	?	?	?	13.1µM*	?
CCc1nn(CCCC(=O)NCc2ccco2)c(=O)c2cc3occc3n12	?	?	6.5%[46.1 µM]	?	-18.7%	?
CCOC(=O)Cn1c(=O)n(CC2CCCO2)c2nc(-c3ccccc3)nc(C(N)=O)c21 (stereo not drawn)	-1.0	.	.	-0.8%[46.1 µM]	.	.
N#CC(=C(O)COC(=O)CCC1CCCCC1)c1nc2ccccc2[nH]1	-12.6	3.3%	-5.6%	-11.0%	.	.
CCC(CC)COC(=O)C1=C(C)NC(=O)NC1c1ccc2c(c1)OCO2 (stereo not drawn)	-21.9	10µM*	?	?	29.0%	0.928µM*
O=C(/C=C/c1ccc(Cl)cc1)c1cccnc1	-7.8	12.0%	?	-2.3%	.	?
Cn1cc(C(=O)Nc2ccc(C#N)cc2)c2ccccc2c1=O	-67.4*!	-7.9%	?	10.6%	8.2%	31.4%
Cc1ccc(Cl)cc1N1CCN(CC(=O)NC2CCCc3ccccc32)CC1 (stereo not drawn)	-15.2	?	-58.3%	?	?	?
O=C(C(Cl)Cl)N1c2ccccc2OCC1c1ccccc1 (stereo not drawn)	-61.5*	12.6µM*	-21.3%	-0.9%	?	?
Cc1ccc(NC(=O)C(c2ccccc2)C2CCCC2)cc1 (stereo not drawn)	-20.0	-5.2%	-29.2%	1.7%	-26.2%	?
Cn1nc(C(F)(F)F)cc1Oc1ncc(C(F)(F)F)cc1Cl	-61.7*	-13.1%	11.8%[14.2 µM]	7.4%	i	4.0%
CC(NC(=S)Nc1ccc(Cl)cc1Cl)C(c1cccs1)N1CCCC1 (stereo not drawn)	-38.1	0.8%	?	?	?	11.7µM*
CC(=O)OC[C@H]1O[C@H](CCON=C(C)CCC(=O)OC[C@H]2O[C@H](C#Cc3ccccc3)C=C[C@H]2Oc2ccc(C)cc2)C=C[C@H]1OC(C)=O	.	.	21.3%[14.2 µM]	.	.	.
SMILES	HCMV inh	HCV inhibitor	MARV entry inh	Lassa entry inh	Pf growth 48h	Pf growth 96h
COc1cccc(NC(=O)C(NC2CCCC2)c2ccccc2)c1 (stereo not drawn)	-7.8	-26.3%	-3.9%	-0.1%	?	?
C[C@H](CO)N1C[C@H](C)[C@@H](CN(C)Cc2ccc(C(=O)O)cc2)Oc2c(cccc2N(C)C)C1=O	?	18.2%	.	.	.	.
COc1cc2c(cc1OC)CN(C(=O)c1ccncc1)CC2	-3.9	9.1%	.	.	.	0.5%
CN(C)CCN1C(=O)C(O)=C(C(=O)c2cc3ccccc3o2)C1c1ccc(N(C)C)cc1 (stereo not drawn)	42.1	2.5%	?	7.4%	54.2%	9.28µM*
Fc1ccccc1OCCCCCCN1CCCC1	4.9	7.94µM*	-15.8%	-1.3%	-29.3%	-9.3%
Cc1cc(N2CCN(c3nc4ccccc4s3)CC2)n2ncnc2n1	-101.8*	3.16µM*	?	?	?	-14.0%
CC(C)c1nc2n(n1)C1(CCCCC1)[C@@H]1CCCC[C@@H]1N2	-13.6	.	-16.1%[46.1 µM]	-0.8%[46.1 µM]	.	.
CCn1nnc(-c2ccccc2NC(=O)c2cnccn2)n1	-6.3	11.2µM*	-1.1%	8.4%	.	.
CCC(C)NCC(O)(c1ccc(Cl)cc1)c1ccc(Cl)cc1 (stereo not drawn)	-25.4	-15.7%	?	-28.8%	?	2.94µM*
CCc1nnc2c(N3CCN(c4cc(Cl)ccc4C)CC3)nc3ccccc3n12	0.0	.	.	12.5%[46.1 µM]	.	.
O=[N+]([O-])c1cc2oc3c(c2c(C=NCc2ccncc2)c1O)CCCC3	.	?	3.3%	2.9%	10.4µM*	?
CCN1CCN(C(=O)c2cc3ccc(OC)cc3[nH]2)CC1	121.7	10.7%	.	.	99.5%	130.3%
O=C(Nc1cc(S(=O)(=O)N2CCCCC2)ccc1Cl)c1ccccc1NS(=O)(=O)c1ccc(F)cc1	.	10µM*	?	3.55µM*	0.0%	?
OCCNc1c2ccccc2nc2ccccc12	-100.9*	?	?	-22.3%	?	?
C[C@@H]1CN([C@H](C)CO)C(=O)CCCn2cc(nn2)CO[C@H]1CN(C)C(=O)Oc1ccccc1	-25.4	.	.	.	.	.
Cc1nnc(N/N=C/c2cc(C)n(-c3ccc(F)cc3)c2C)n1N	35.0	?	14.6µM*	7.08µM*	-20.8%	49.8%
CCOc1ccc(-c2c(C(=O)N/N=C/c3ccc(O)cc3)nnn2-c2nonc2N)cc1	-29.0	14.8%	0.4%	?	4.8%	35.5%
CCC(C)(C)C1CCC2(CC1)NC(=O)N(CC(=O)N1CCN(c3ccccc3OC)CC1)C2=O (stereo not drawn)	-23.2	.	.	.	.	.
O=C(c1cccs1)N1CCN(Cc2nc(-c3ccccc3)no2)CC1	24.1	.	.	.	.	.
Nc1nonc1-n1nnc(C(=O)N/N=C/c2cccc(O)c2)c1CN1CCCC1	-24.2	6.1%	3.2%[46.1 µM]	-5.6%[46.1 µM]	-1.6%	-8.2%
NC(=O)CCC(NC(=O)c1ccc(Cl)cc1)C(=O)NCCc1ccc2c(c1)OCCO2 (stereo not drawn)	-18.8	4.0%	?	1.8%[46.1 µM]	-21.4%	24.8%
COc1cc(OC)c(OC)cc1CNC(=O)c1ccc(S(=O)(=O)N2CCCCC2)cc1	?	?	?	-18.9%	9.28µM*	5.22µM*

Screening data as filed in PubChem.
